{"source": "PubChem BioAssay (EPA / NIEHS)", "note": "Results filed as inconclusive are left out. The source made the active and inactive calls. Rule for the calls: active = hit-call score of the fitted dose curve at least 0.9, where 1 is the maximum; inconclusive = response in the unintended direction; inactive = score below 0.9.", "data": [{"read-out": "organic anion transporter (SLCO1B1), SLCO1B1 (gene 10599)", "test": "CLD_SLCO1B1_6hr: CellzDirect (CLD) Gene Expression Assay for organic anion transporter (SLCO1B1) at 6 hours (AID 2283668);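 note: active means mRNA induction above DMSO baseline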", "method": "CLD_6hr is a cell-based, multiplexed-readout assay that uses hepatocyte, a human liver primary cell, with measurements taken at 6 hours after chemical dosing in a 96-well plate.CLD_SLCO1B1_6hr is one of 16 assay component(s) measured or calculated from the CLD_6hr assay. It is designed to make measurements of mRNA induction, a form of inducible reporter, as detected with chemiluminescence signals by Quantitative Nuclease Protection Assay (qNPA) technology.Data from the assay component CLD_SLCO1B1_6hr was analyzed at the endpoint, CLD_SLCO1B1_6hr, in the positive analysis fitting direction relative to DMSO as the negative control and baseline of activity. Using a type of inducible reporter, gain-of-signal activity can be used to understand changes in the reporter gene as they relate to the gene SLCO1B1. Furthermore, this assay endpoint can be referred to as a primary readout. To generalize the intended target to other relatable targets, this assay endpoint is annotated to the transporter intended target family, where subfamily is organic anion transporter.\nHuman hepatocyte cultures were treated daily for two consecutive days with fresh dosing solutions containing appropriate concentrations of the 320 ToxCast chemicals (chemical identities were blinded to CellzDirect and other ToxCast collaborators), vehicle control (0.2% DMSO), and positive control inducers as summarized in Table 1. Due to the large number of treatment groups and chemicals examined, the ToxCast chemicals were divided into two groups (spanning two independent cultures of hepatocytes from separate donor preparations (Hu778: ToxCast plates 1 and 2; Hu776: ToxCast plates 3 and 4). Each preparation of human hepatocyte cultures was treated with respective vehicle control, medium only control, set of six positive controls/reference chemicals for the five hepatic receptor pathways, and a subset of eight of the ToxCast chemicals (indoxacarb, pyrithiobac-sodium, norflurazon, cyhalofop-butyl, methomyl, thiram, acetochlor, and propiconazole). These replicate data, coupled with internal replicates designed within the blinded ToxCast chemical library, provided additional data to evaluate interindividual differences between hepatocyte preparations and their potential impact on chemical profiles.Cell morphology and integrity were evaluated using phase-contrast microscopy as an indicator of hepatocyte cell health (Tyson & Green, 1987). Cultures for each treatment group (i.e., media, vehicle [0.2% DMSO], positive control inducers [multiple concentrations], and the ToxCast chemicals [multiple concentrations]) were observed and cell morphology was assessed relative to vehicle control cultures at each harvest time point (0, 6, 24, or 48 h). […] Images were evaluated at the conclusion of the study to assess changes in cell integrity and account for the effects of chemical exposure on uncharacteristic changes in concentration-dependent gene expression profiles. The results from these determinations of apparent cytotoxicity were annotated (yes/no) alongside the corresponding qNPA data for reference.At the conclusion of each treatment period, hepatocyte cultures (96-well) were washed with 1 volume of HBSS, lysed by addition of 25 ul ArrayPlate lysis buffer (HTG, Tucson, AZ), and 70 ul/well of Denaturation Oil, denatured by incubation at 95C for 10 min, and frozen at approximately -70C until analysis by nuclease protection assay (qNPA) (Roberts et al., 2007). For qNPA analysis, cell lysates were thawed at 50C for approximately 30 min, qNPA probes were added, and samples were incubated at 95C for 10 min to begin the detection process by denaturing the target RNA, dissociating the duplexes and secondary structure hybridization. At the conclusion of the hybridization period, S1 nuclease reagent was added to each sample to digest all nonprotected nucleotides at 50C for 60-90 min. […]", "values": [{"smiles": "CCOC(=O)C(C)Oc1ccc(Oc2nc3ccc(Cl)cc3o2)cc1", "note": "(stereo unspecified)", "outcome": "inactive"}, {"smiles": "COC(=O)c1cccc(C)c1S(=O)(=O)NC(=O)Nc1nc(OCC(F)(F)F)nc(N(C)C)n1", "outcome": "inactive"}, {"smiles": "COC(=O)c1ccccc1S(=O)(=O)NC(=O)Nc1nc(OC(F)F)cc(OC(F)F)n1", "outcome": "inactive"}, {"smiles": "CCCN(CCC)C(=O)SCC", "outcome": "inactive"}, {"smiles": "S=C([S-])NCCNC(=S)[S-].[Mn+2]", "outcome": "inactive"}, {"smiles": "O=C(Nc1ccc([N+](=O)[O-])cc1Cl)c1cc(Cl)ccc1O", "outcome": "inactive"}, {"smiles": "CCOC(=O)NCCOc1ccc(Oc2ccccc2)cc1", "outcome": "inactive"}, {"smiles": "COC(=O)c1ccc(I)cc1S(=O)(=O)NC(=O)Nc1nc(C)nc(OC)n1", "outcome": "inactive"}, {"smiles": "COC(=O)c1ccc(CNS(C)(=O)=O)cc1S(=O)(=O)NC(=O)Nc1nc(OC)cc(OC)n1", "outcome": "inactive"}, {"smiles": "C#CCOC(=O)[C@@H](C)Oc1ccc(Oc2ncc(Cl)cc2F)cc1", "outcome": "inactive"}, {"smiles": "CCSC(=O)N(CC(C)C)CC(C)C", "outcome": "inactive"}, {"smiles": "c1ccc(Nc2ccccc2)cc1", "outcome": "inactive"}, {"smiles": "COc1nc(C)nc(NC(=O)NS(=O)(=O)c2ccccc2OCCCl)n1", "outcome": "inactive"}, {"smiles": "OB(O)O", "outcome": "inactive"}, {"smiles": "CCCOC(=O)c1ccc(C(=O)OCCC)nc1", "outcome": "inactive"}, {"smiles": "CCOC(=O)[C@H](C)Oc1ccc(Oc2nc3ccc(Cl)cc3o2)cc1", "outcome": "inactive"}, {"smiles": "S=C(S)NCCNC(=S)S.[Mn+2].[S-]C([S-])=NCCN=C([S-])[S-].[Zn+2]", "outcome": "inactive"}, {"smiles": "CCCN(CCC)c1c([N+](=O)[O-])cc(C(F)(F)F)c(N)c1[N+](=O)[O-]", "outcome": "inactive"}, {"smiles": "CCCCC(CC)COC(=O)c1ccccc1C(=O)O", "note": "(stereo unspecified)", "outcome": "inactive"}, {"smiles": "C=CCOC(Cn1ccnc1)c1ccc(Cl)cc1Cl", "note": "(stereo unspecified)", "outcome": "inactive"}, {"smiles": "CC1(C)C(C=C(Cl)Cl)C1C(=O)OCc1cccc(Oc2ccccc2)c1", "note": "(stereo unspecified)", "outcome": "inactive"}, {"smiles": "CCN(CC)C(=O)c1cccc(C)c1", "outcome": "inactive"}, {"smiles": "CCC(O)=C1C(=O)CC(C(=O)O)CC1=O", "note": "(stereo unspecified)", "outcome": "inactive"}, {"smiles": "CCCCOC(=O)C(C)Oc1ccc(Oc2ccc(C(F)(F)F)cn2)cc1", "note": "(stereo unspecified)", "outcome": "inactive"}, {"smiles": "COc1c(Cl)ccc(Cl)c1C(=O)O", "outcome": "inactive"}, {"smiles": "CCC(C)OC(=O)N1CCCCC1CCO", "note": "(stereo unspecified)", "outcome": "inactive"}]}]}
